Whole data set: some 8,300 sequences, median “log2 fold change of degron read counts, EGFP-low vs EGFP+ sorted cells (limma voom), compound-induced degradation” near -1.1, cut for the highest 2% near 3.2. Shown is part of a subset that was picked to be rich in the highest values.

From the supplement of paper PMC12645437, “Orthogonal IMiD-Degron Pairs Induce Selective Protein Degradation in Cells” (ACS Chemical Biology, 2025) come the findings set out here.

In the assay the target is T1, CRBN, Q96SW2.
T1 chain: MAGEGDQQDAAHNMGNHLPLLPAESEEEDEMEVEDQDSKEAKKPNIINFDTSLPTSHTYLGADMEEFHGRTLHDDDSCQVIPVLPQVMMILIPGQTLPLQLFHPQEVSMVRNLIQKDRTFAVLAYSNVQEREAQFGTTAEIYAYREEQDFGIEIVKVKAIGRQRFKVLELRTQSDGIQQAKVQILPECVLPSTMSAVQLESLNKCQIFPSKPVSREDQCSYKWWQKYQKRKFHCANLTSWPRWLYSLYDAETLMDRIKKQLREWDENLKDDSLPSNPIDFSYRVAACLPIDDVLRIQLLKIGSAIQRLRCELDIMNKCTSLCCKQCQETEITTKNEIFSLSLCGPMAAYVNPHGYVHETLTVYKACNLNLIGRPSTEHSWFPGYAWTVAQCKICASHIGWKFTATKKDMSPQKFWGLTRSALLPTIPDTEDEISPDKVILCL
The assay is described as follows: log2 fold change of degron read counts, EGFP-low vs EGFP+ sorted cells (limma voom), compound-induced degradation; higher = more compound-induced degradation of the degron-EGFP fusion; degrons are variants of IKZF1/3 zinc finger 2; compound dose not given here. The following applies: Jurkat, 18 h.

Where [1] appears, read: compound: compound 19 (5-tert-butyl-thalidomide).
The mark [2] stands for this setting: compound: compound 22 (5-morpholino-thalidomide).
The mark [3] stands for this setting: compound: compound 33 (diphenyl IMiD analogue).
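Note: pooled lentiviral library of zinc finger degron-EGFP fusions in mCherry-positive Jurkat cells, FACS-sorted after compound exposure, with degron abundance counted by next-generation sequencing.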

For the sequence LRCEICGFNCTQKGNLLRHIKL [46L_47R_49E_50I_52G_53F_54N_55C_67L_, Q9UKT9], the “log2 fold change of degron read counts” value reads like this: under setting [1], -1.42; under setting [2], -1.56; under setting [3], -0.0516; (compound: thalidomide) 0.0396.
The corresponding values for FGCNQCGRIFTQKGNLLRHIKL [46F_47G_49N_50Q_52G_53R_54I_55F_67L_, Q9UKT9] are -1.52, -1.65, -1.94 and -1.45.
For FECNQCGRHFTQKGNLLRHIKL [46F_47E_49N_50Q_52G_53R_54H_55F_67L_, Q9UKT9], in that order: -2.89, -3.21, -3.78 and -2.98.
The corresponding values for FSCNQCGRTFTQKGNLLRHIKL [46F_47S_49N_50Q_52G_53R_54T_55F_67L_, Q9UKT9] are -2.51, -2.59, -2.31 and -2.34.
On to FHCEICGRSFTQKGNLLRHIKL [46F_47H_49E_50I_52G_53R_54S_55F_67L_, Q9UKT9], for which the “log2 fold change of degron read counts” value runs as follows: under setting [1], -1.49; under setting [2], -1.82; under setting [3], -0.909; (compound: thalidomide) -2.11.
The corresponding values for FDCPICGALFTQKGNLLRHIKL [46F_47D_49P_50I_52G_53A_54L_55F_67L_, Q9UKT9] are -0.924, -0.888, 1.62 and 0.905.
For LHCEICGFTCTQKGNLLRHIKL [46L_47H_49E_50I_52G_53F_54T_55C_67L_, Q9UKT9], in that order: 2.89, 2.93, 2.43 and 2.43.
In the case of LNCEICGFTCTQKGNLLRHIKL [46L_47N_49E_50I_52G_53F_54T_55C_67L_, Q9UKT9], the “log2 fold change of degron read counts” value reads like this: under setting [1], 1.73; under setting [2], 0.624; under setting [3], -0.0341; (compound: thalidomide) 0.396.
The corresponding values for LFCEICGFTCTQKGNLLRHIKL [46L_47F_49E_50I_52G_53F_54T_55C_67L_, Q9UKT9] are 3.64, 3.67, 2.59 and 2.56.
The corresponding values for FQCNQCGHNFTQKGNLLRHIKL [46F_47Q_49N_50Q_52G_53H_54N_55F_67L_, Q9UKT9] are -2.53, -2.33, -2.93 and -2.77.
For FTCEQCGAYFTQKGNLLRHIKL [46F_47T_49E_50Q_52G_53A_54Y_55F_67L_, Q9UKT9], in that order: -2.34, -1.73, 0.185 and -0.424.
For FECEQCGAPFTQKGNLLRHIKL [46F_47E_49E_50Q_52G_53A_54P_55F_67L_, Q9UKT9], the “log2 fold change of degron read counts” value runs as follows: under setting [1], -1.7; under setting [2], -3.27; under setting [3], -1.9; (compound: thalidomide) -1.5.
The corresponding values for FNCPICGRPFTQKGNLLRHIKL [46F_47N_49P_50I_52G_53R_54P_55F_67L_, Q9UKT9] are 1.49, 0.628, 0.167 and 1.01.
Turning to FFCPICGAPFTQKGNLLRHIKL [46F_47F_49P_50I_52G_53A_54P_55F_67L_, Q9UKT9], the “log2 fold change of degron read counts” value by setting is: under setting [1], 3.92; under setting [2], 3.44; under setting [3], 2.55; (compound: thalidomide) 2.09.
The corresponding values for FRCPQCGAPFTQKGNLLRHIKL [46F_47R_49P_50Q_52G_53A_54P_55F_67L_, Q9UKT9] are 0.857, 2.89, 2.7 and 2.5.
Consider FSCPICGAPFTQKGNLLRHIKL [46F_47S_49P_50I_52G_53A_54P_55F_67L_, Q9UKT9], for which the “log2 fold change of degron read counts” value was 3.29 under setting [1], 2.92 under setting [2], 2.02 under setting [3] and 2.62 (compound: thalidomide).
The corresponding values for FRCPICGADFTQKGNLLRHIKL [46F_47R_49P_50I_52G_53A_54D_55F_67L_, Q9UKT9] are -0.99, -0.254, 1.92 and 1.51.
The corresponding values for FRCPICGAPFTQKGNLLRHIKL [46F_47R_49P_50I_52G_53A_54P_55F_67L_, Q9UKT9] are 3.44, 3.76, 3.04 and 3.53.
The corresponding values for FFCPICGAFFTQKGNLLRHIKL [46F_47F_49P_50I_52G_53A_54F_55F_67L_, Q9UKT9] are 2.73, 2.52, 1.71 and 0.267.
For the sequence FFCPICGAMFTQKGNLLRHIKL [46F_47F_49P_50I_52G_53A_54M_55F_67L_, Q9UKT9], the “log2 fold change of degron read counts” value was determined as 2.56 under setting [1], 2.36 under setting [2], 1.76 under setting [3] and 0.179 (compound: thalidomide).
For the sequence FNCPICGAPFTQKGNLLRHIKL [46F_47N_49P_50I_52G_53A_54P_55F_67L_, Q9UKT9], the “log2 fold change of degron read counts” value is, setting by setting: under setting [1], 3.48; under setting [2], 3.2; under setting [3], 1.92; (compound: thalidomide) 2.43.
For FECPICGAPFTQKGNLLRHIKL [46F_47E_49P_50I_52G_53A_54P_55F_67L_, Q9UKT9], in that order: 2.46, 0.3, 2.23 and 2.98.
Consider FKCPICGAPFTQKGNLLRHIKL [46F_47K_49P_50I_52G_53A_54P_55F_67L_, Q9UKT9], for which the “log2 fold change of degron read counts” value is 2.55 under setting [1], 2.24 under setting [2], -0.00355 under setting [3] and 2.87 (compound: thalidomide).
Take FNCPICGAMFTQKGNLLRHIKL [46F_47N_49P_50I_52G_53A_54M_55F_67L_, Q9UKT9]: the “log2 fold change of degron read counts” value is, setting by setting: under setting [1], 1.73; under setting [2], 0.564; under setting [3], 0.719; (compound: thalidomide) 0.478.
The corresponding values for FYCEICGRMFTQKGNLLRHIKL [46F_47Y_49E_50I_52G_53R_54M_55F_67L_, Q9UKT9] are 1.51, 1.03, 1.08 and -0.729.
For FWCPQCGATFTQKGNLLRHIKL [46F_47W_49P_50Q_52G_53A_54T_55F_67L_, Q9UKT9], in that order: -0.373, 1.49, 0.797 and -1.24.
The corresponding values for FMCDQCGAAFTQKGNLLRHIKL [46F_47M_49D_50Q_52G_53A_54A_55F_67L_, Q9UKT9] are -1.96, -2.12, 0.439 and -2.32.
For LYCNQCGFLCTQKGNLLRHIKL [46L_47Y_49N_50Q_52G_53F_54L_55C_67L_, Q9UKT9], the “log2 fold change of degron read counts” value under setting [1] is -1.29, the “log2 fold change of degron read counts” value under setting [2] was -1.42, the “log2 fold change of degron read counts” value under setting [3] is -1.67 and the “log2 fold change of degron read counts” value (compound: thalidomide) was -1.29.
